39 compounds from PubChem BioAssay AID624117 (National Center for Advancing Translational Sciences (NCATS), 2012) can be followed below.

Inconclusive results are not listed. Calls of active or inactive are those of the source. The call rests on the fitted dose curve; in most records, active means well fitted curve in the direction sought with a large enough effect; inconclusive means small, poorly fitted or top-dose-only effect, or another doubt; inactive means no such curve, though single readings can be large or run the other way.
Potency means the concentration at half of the fitted maximal effect.

The nature of this experiment: qHTS Assay for Rab9 Promoter Activators: Hit Validation Using Renilla Luciferase Read-Out. On activation (negative = inhibition): % of control where 0% means no effect. The following applies: Huh7 NPC1 promoter Renilla luciferase reporter, 24 h; series mostly up to 76.9 µM; activation (negative = inhibition): at the top concentration. In a few lines: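 Huh7 cells stably carrying NPC promoter-luciferase, 1,500 cells/well, exposed to compound for 24 h at 37 deg C. Luminescence read 10 min after […] addition; validation of firefly-read primary hits.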
For orientation: In qHTS, concentration-response curves come from the screen itself.
As for `CCN(CC(=O)N(CC(C)C)c1c(N)n(CC(C)C)c(=O)[nH]c1=O)Cc1nc2ccccc2c(=O)[nH]1`, the “activation (negative = inhibition)” value was -6.08% (inactive). Still for that read-out and setting: the value for `Cc1cccc(N2CCN(C(=S)c3ccccc3)CC2)c1` was 1.13% (inactive).

With `Cc1ccc2nc(Nc3ccc(Cl)cc3)c3nncn3c2c1`, the “activation (negative = inhibition)” value is -1.87% (inactive).

As for `COc1ccccc1OCCCC(=O)NCc1ccco1`, the “activation (negative = inhibition)” value was -1.3% (inactive). In the case of `CC1CCCN(S(=O)(=O)c2ccc(C(=O)Nc3nnc(-c4ccncc4)o3)cc2)C1` (centres undefined), the “activation (negative = inhibition)” value is -97.9% (inactive).

As for `Cc1ccc(C(=O)Nc2ccc(N3CCN(C)CC3)nc2)cc1`, the “activation (negative = inhibition)” value is -2.51% (inactive). In the case of `CC(C)(C)C(=O)N/C(N)=N/c1nc2ccccc2o1`, the “activation (negative = inhibition)” value is -72.9% (inactive).

As to `CCCCn1c(CCNC(=O)c2cccs2)nc2ccccc21`, the “activation (negative = inhibition)” value is -13.5% (inactive). Same read-out and setting: the value for `Cc1ccc(C(=O)Nc2nnc(S(=O)(=O)N3CCOCC3)s2)cc1` was 8.76% (inactive). In the case of `Nc1ccccc1C(=O)N/N=C1/C2CN3CCN(C2)CC1(Cc1ccccc1)C3`, the “activation (negative = inhibition)” value is -14.9% (inactive).

Consider `O=C(CSc1nnc(-c2ccccn2)o1)Nc1ccccc1Cl`, for which the “activation (negative = inhibition)” value was -3.21% (inactive).

Take `CC1(C)CC(=O)c2c(O)c(-c3ccccc3)c(=O)n(-c3ccccc3)c2C1`: the “activation (negative = inhibition)” value is -3.78% (inactive). For `O=C(NCCc1c[nH]c2ccccc12)C(=O)NCC(c1ccco1)N1CCN(c2ccccc2F)CC1` (centres undefined), the “activation (negative = inhibition)” value was -40.5% (inactive). `COc1ccc(-n2c(N)c(C(=O)NCc3ccco3)sc2=S)cc1`: the “activation (negative = inhibition)” value was -2.97% (inactive).

For the compound `C=CCOC(=O)N1CCN(c2cccc(C(F)(F)F)c2)CC1`, the “activation (negative = inhibition)” value was -2.4% (inactive). Same read-out and setting: the figure for `CCCC(C)NC(=O)c1ccc(OCc2ccc(Cl)cc2)c(OC)c1` (centres undefined) is -10.1% (inactive); for `Cc1cccc(NC(=O)CSc2nc3ccccc3o2)c1` it is -11.1% (inactive).

Turning to `CCOc1ccc(CNC(=O)C2CCCN(S(C)(=O)=O)C2)cc1OC` (centres undefined), the “activation (negative = inhibition)” value was -4.35% (inactive). As for `CCCNC(=O)C1CCN(S(=O)(=O)c2ccc3[nH]c(=O)ccc3c2)CC1`, the “activation (negative = inhibition)” value is -9.86% (inactive). `Cc1nn(CCCC(=O)NCc2ccc(F)cc2)c(C)c1[N+](=O)[O-]`: the “activation (negative = inhibition)” value is -2.28% (inactive).

Regarding `CCC(=O)N1c2ccccc2NC2=C(C(=O)CCC2)C1c1ccc(N(C)C)cc1` (centres undefined), the “activation (negative = inhibition)” value is 4.45% (inactive). Still for that read-out and setting: the value for `O=C(CSc1nnc(Cc2cc(=O)[nH]c(=O)[nH]2)n1-c1ccc(Cl)cc1)NC1CCCC1` was 2.15% (inactive); that for `O=C(CN1C(=O)COc2ccc(Cl)cc21)NCC1CCCO1` (centres undefined) was 1.1% (inactive). Regarding `CC(C)C1(CCNC(=O)c2cccs2)CCOC(C)(C)C1` (centres undefined), the “activation (negative = inhibition)” value is -5.65% (inactive).

For `COc1ccc(-c2noc(N3CCCC(C(=O)Nc4ccccc4F)C3)n2)cc1` (centres undefined), the “activation (negative = inhibition)” value was -14.1% (inactive). The same measure, in the same setting: the value for `O=C(CSc1nccn1Cc1ccco1)Nc1ccccc1F` was 10.3% (inactive). For the compound `Cc1nc(-c2ccccn2)sc1C(=O)Nc1ccc(F)cc1F`, the “activation (negative = inhibition)” value is -5.7% (inactive). Same read-out and setting: the value for `CCCN(CCC)CCCNC(=O)c1cc2cc3ccc(Cl)cc3nc2o1` was -30.2% (inactive); that for `O=C(Nc1nc2ccc(F)cc2s1)c1ccc(N2CCCC2=O)cc1` was 2.48% (inactive). The same measure, in the same setting: the figure for `Cc1c(C(O)CN2CCN(Cc3ccc4c(c3)OCO4)CC2)c2ccccc2n1C` (centres undefined) is 11.6% (inactive). Turning to `CCCCCCOc1ccc(OC(=O)c2cccnc2)cc1`, the Potency was 2.07 µM (active). On to `O=[N+]([O-])c1cnccc1Nc1ccc(F)cc1`, for which the “activation (negative = inhibition)” value was 7.9% (inactive). For `COCC1CCN(C(=O)c2ccc3oc(Cc4ccccc4)nc3c2)C1` (centres undefined), the “activation (negative = inhibition)” value is 3.34% (inactive). Still for that read-out and setting: the value for `CCOC(=O)c1ccc(-c2nnc(-c3ccc(Cl)cc3Cl)o2)cc1` was -4.69% (inactive); that for `COc1ccc(NC(=O)CCCN2C(=O)C(c3ccccc3)Oc3cccnc32)cc1OC` (centres undefined) was -6% (inactive). Still for that read-out and setting: the value for `N#CC/C(N)=N/NC(=O)CCCNc1ncc(C(F)(F)F)cc1Cl` was -4.96% (inactive); that for `O=CN1CCN(C(=O)c2ccccc2Cl)CC1` was -4.72% (inactive). The same measure, in the same setting: the value for `Cc1ccc(S(=O)(=O)/N=C2\C=C(Nc3cccc(C(=O)O)c3)C(=O)c3ccccc32)cc1` was -90.7% (inactive). Take `Brc1ccccc1-c1nnc(CSc2nnc3sc4ccccc4n23)o1`: the “activation (negative = inhibition)” value was -3.13% (inactive).
